The values below come from paper PMC7862700, “An all-to-all approach to the identification of sequence-specific readers for epigenetic DNA modifications on cytosine”.

Common to all, as to assay: DAPPL (digital affinity profiling via proximity ligation, sequencing); 10 mM Tris-HCl pH 7.5, 50 mM NaCl, 1 mM DTT, 4% glycerol, room temperature, 30 min; GST-TFs on glutathione beads, 16-mer random dsDNA library, 0.1% formaldehyde crosslink after washing; high values mean tight binding
The target in one test is T1, FLI1 (Homo sapiens, UniProt Q01543 1-452).
T1 sequence: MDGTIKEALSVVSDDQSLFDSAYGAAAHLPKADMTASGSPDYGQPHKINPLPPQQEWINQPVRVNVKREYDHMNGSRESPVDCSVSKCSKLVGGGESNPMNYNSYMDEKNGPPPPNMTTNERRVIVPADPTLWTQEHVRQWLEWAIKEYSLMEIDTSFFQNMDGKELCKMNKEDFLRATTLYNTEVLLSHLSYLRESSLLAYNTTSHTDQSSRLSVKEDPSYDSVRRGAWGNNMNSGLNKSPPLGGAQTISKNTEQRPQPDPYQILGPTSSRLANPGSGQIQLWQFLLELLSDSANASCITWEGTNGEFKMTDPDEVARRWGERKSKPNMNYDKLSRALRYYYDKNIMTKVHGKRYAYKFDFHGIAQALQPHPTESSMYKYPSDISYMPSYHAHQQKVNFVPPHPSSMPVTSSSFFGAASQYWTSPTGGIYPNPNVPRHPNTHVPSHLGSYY
The following applies: protein: recombinant; tags: N-terminal GST; dsDNA, one strand shown. The essentials:
(§1)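 Each value of binding signal is a hexamer's read frequency for a factor divided by the same hexamer's frequency in the tag-only sample. Barcoded, bead-captured GST fusions of human transcription factors made in yeast were pooled with that sample and incubated with 200 nmole of a random double-stranded 16-mer DNA library in Tris/NaCl/DTT/glycerol buffer at room temperature for 30 min. Washing, 0.1% formaldehyde crosslinking, proximity ligation, PCR and Illumina NextSeq500 sequencing followed.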

Another test has as its target T2, ELK1 (Homo sapiens, UniProt P19419 1-428).
T2 sequence: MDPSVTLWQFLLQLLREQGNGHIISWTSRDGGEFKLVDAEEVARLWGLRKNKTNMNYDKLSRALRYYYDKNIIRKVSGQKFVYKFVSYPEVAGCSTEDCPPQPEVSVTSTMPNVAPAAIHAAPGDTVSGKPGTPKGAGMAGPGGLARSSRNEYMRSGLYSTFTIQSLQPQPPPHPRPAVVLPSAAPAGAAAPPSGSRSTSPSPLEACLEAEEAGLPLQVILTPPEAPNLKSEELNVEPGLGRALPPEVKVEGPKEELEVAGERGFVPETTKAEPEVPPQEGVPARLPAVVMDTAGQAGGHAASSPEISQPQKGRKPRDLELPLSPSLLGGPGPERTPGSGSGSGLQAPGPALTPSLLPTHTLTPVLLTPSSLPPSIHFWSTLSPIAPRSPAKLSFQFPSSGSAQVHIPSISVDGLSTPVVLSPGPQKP
The conditions noted are these: protein: recombinant; tags: N-terminal GST; dsDNA, one strand shown. The gist of the method:
as §1

Another test concerns the target T3, GABPA (Homo sapiens, UniProt Q06546 1-454).
T3 sequence: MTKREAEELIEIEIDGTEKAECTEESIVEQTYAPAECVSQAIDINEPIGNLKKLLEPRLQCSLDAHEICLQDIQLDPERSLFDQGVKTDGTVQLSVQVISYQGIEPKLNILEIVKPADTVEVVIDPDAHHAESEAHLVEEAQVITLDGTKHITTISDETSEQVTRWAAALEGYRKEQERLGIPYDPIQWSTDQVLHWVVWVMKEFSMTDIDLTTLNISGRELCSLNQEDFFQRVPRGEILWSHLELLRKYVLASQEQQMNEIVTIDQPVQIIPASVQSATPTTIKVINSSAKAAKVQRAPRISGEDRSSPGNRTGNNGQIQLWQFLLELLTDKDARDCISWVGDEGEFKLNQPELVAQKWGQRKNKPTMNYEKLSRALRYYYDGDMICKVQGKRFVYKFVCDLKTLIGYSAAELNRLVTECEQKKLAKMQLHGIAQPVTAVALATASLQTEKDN
The conditions noted are these: protein: recombinant; tags: N-terminal GST; dsDNA, one strand shown. The gist of the method: as §1

For the next test, the target named is T4, ERG (Homo sapiens, UniProt P11308 1-479).
T4 sequence: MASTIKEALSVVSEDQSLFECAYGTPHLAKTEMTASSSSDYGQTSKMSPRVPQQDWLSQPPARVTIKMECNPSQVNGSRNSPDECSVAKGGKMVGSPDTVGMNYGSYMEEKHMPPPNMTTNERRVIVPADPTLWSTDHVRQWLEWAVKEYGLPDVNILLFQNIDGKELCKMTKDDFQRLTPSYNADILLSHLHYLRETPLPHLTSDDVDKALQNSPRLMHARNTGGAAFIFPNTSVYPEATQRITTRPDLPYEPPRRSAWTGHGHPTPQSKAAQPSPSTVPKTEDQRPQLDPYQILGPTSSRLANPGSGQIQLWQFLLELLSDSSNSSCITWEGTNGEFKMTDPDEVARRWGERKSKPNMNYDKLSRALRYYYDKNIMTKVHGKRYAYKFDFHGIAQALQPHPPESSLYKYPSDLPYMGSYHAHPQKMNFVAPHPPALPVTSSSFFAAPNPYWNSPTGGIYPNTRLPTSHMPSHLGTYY
The conditions noted are these: protein: recombinant; tags: N-terminal GST; dsDNA, one strand shown. The gist of the method: as §1

A further test concerns the target ELF1 (Homo sapiens, UniProt P32519 1-619). The following applies: protein: recombinant; tags: N-terminal GST; dsDNA, one strand shown. The gist of the method:
as §1

The target in a further test is T5, EHF (Homo sapiens, UniProt Q9NZC4 1-300).
T5 sequence: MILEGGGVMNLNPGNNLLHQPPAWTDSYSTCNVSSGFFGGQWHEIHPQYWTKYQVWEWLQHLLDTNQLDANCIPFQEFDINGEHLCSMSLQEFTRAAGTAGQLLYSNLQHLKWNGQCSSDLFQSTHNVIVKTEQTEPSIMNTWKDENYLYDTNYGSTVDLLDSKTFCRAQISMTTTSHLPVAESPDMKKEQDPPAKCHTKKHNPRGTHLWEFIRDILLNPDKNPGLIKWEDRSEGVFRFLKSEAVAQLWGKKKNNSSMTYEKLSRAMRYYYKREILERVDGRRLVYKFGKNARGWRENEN
The conditions noted are these: protein: recombinant; tags: N-terminal GST; dsDNA, one strand shown. The gist of the method:
as §1

The next test concerns the target SPI1 (Homo sapiens, UniProt P17947 1-270). The following applies: protein: recombinant; tags: N-terminal GST; dsDNA, one strand shown. The essentials: as §1
The target in another test is SPIB (Homo sapiens, UniProt Q01892 1-262). The conditions noted are these: protein: recombinant; tags: N-terminal GST; dsDNA, one strand shown. The essentials: as §1
SPIB, sequence (Q01892 whole entry): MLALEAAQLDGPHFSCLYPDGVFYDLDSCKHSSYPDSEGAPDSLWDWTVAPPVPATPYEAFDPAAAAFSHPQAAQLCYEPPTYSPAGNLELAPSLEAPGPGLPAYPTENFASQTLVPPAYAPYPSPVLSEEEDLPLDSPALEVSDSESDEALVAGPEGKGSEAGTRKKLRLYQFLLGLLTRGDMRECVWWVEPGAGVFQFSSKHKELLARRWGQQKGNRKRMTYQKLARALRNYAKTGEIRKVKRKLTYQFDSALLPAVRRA
The target in a further test is T6, FEV (Homo sapiens, UniProt Q99581 1-238).
T6 sequence: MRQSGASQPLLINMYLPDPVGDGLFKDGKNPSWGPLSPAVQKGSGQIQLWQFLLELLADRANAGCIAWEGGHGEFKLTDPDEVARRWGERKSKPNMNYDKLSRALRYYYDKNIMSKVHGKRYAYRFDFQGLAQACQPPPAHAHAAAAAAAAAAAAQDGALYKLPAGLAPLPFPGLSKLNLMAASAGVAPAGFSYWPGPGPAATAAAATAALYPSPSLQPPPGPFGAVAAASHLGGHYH
The conditions noted are these: protein: recombinant; tags: N-terminal GST; dsDNA, one strand shown. The gist of the method: as §1

In a further test the target is ETV5 (Homo sapiens, UniProt P41161 1-510). The following applies: protein: recombinant; tags: N-terminal GST; dsDNA, one strand shown. The essentials:
as §1

Another test has as its target HSF1 (Homo sapiens, UniProt Q00613 1-529). The following applies: protein: recombinant; tags: N-terminal GST; chain copies: 3; dsDNA, one strand shown. The gist of the method:
as §1

The target in a further test is ELF4 (Homo sapiens, UniProt Q99607 1-663). The following applies: protein: recombinant; tags: N-terminal GST; dsDNA, one strand shown. The essentials:
as §1

A further test addresses T7, ELK4 (Homo sapiens, UniProt P28324-2 1-405).
T7 sequence: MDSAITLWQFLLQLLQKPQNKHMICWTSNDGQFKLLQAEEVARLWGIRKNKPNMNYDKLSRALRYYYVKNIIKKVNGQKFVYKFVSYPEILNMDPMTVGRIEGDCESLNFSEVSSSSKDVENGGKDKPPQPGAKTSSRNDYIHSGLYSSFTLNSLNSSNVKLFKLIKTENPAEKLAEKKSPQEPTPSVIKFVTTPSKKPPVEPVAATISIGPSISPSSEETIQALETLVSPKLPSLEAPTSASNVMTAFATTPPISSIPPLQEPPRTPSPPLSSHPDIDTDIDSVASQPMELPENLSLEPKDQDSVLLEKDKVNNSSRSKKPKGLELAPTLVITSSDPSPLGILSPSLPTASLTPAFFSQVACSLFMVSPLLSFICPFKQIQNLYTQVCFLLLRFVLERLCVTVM
The conditions noted are these: protein: recombinant; tags: N-terminal GST; dsDNA, one strand shown. The essentials: as §1

A further test has as its target T8, ELF3 (Homo sapiens, UniProt P78545 1-371).
T8 sequence: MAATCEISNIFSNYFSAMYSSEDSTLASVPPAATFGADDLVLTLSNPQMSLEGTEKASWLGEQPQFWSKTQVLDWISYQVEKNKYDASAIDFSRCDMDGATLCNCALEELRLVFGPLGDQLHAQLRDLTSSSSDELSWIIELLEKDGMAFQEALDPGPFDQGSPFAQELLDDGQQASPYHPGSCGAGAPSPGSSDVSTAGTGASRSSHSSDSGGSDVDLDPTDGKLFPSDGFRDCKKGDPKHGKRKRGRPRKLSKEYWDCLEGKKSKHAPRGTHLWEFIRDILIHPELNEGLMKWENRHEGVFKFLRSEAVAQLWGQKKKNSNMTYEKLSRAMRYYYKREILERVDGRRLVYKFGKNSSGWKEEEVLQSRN
The conditions noted are these: protein: recombinant; tags: N-terminal GST; dsDNA, one strand shown. The gist of the method:
as §1

The target in another test is CRX (Homo sapiens, UniProt O43186 1-299). The conditions noted are these: protein: recombinant; tags: N-terminal GST; dsDNA, one strand shown. The gist of the method: as §1
CRX, sequence (O43186 whole entry): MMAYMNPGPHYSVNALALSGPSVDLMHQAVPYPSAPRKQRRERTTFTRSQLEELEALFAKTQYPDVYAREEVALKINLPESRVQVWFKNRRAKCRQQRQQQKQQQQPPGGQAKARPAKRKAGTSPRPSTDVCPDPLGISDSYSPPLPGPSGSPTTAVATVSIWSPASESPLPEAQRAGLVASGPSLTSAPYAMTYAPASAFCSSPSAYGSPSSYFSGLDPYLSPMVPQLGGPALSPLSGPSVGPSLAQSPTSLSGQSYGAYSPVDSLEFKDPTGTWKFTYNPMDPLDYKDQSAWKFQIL
The target of a further test is ETV1 (Homo sapiens, UniProt P50549 1-477). The following applies: protein: recombinant; tags: N-terminal GST; dsDNA, one strand shown. The gist of the method: as §1
ETV1, sequence (P50549 whole entry): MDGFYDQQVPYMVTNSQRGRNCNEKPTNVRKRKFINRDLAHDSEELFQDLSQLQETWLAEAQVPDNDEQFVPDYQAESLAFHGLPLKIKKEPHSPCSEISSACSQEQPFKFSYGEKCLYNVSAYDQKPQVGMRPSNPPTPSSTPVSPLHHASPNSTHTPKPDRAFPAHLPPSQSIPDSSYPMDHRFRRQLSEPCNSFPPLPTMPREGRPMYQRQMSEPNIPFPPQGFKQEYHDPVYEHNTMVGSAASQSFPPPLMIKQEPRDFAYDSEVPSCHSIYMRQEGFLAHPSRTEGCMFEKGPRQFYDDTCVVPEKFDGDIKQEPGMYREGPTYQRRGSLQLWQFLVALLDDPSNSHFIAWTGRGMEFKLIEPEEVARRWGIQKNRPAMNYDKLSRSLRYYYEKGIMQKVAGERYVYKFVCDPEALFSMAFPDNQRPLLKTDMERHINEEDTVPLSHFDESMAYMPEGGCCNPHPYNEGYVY

ELF4, sequence (Q99607 whole entry): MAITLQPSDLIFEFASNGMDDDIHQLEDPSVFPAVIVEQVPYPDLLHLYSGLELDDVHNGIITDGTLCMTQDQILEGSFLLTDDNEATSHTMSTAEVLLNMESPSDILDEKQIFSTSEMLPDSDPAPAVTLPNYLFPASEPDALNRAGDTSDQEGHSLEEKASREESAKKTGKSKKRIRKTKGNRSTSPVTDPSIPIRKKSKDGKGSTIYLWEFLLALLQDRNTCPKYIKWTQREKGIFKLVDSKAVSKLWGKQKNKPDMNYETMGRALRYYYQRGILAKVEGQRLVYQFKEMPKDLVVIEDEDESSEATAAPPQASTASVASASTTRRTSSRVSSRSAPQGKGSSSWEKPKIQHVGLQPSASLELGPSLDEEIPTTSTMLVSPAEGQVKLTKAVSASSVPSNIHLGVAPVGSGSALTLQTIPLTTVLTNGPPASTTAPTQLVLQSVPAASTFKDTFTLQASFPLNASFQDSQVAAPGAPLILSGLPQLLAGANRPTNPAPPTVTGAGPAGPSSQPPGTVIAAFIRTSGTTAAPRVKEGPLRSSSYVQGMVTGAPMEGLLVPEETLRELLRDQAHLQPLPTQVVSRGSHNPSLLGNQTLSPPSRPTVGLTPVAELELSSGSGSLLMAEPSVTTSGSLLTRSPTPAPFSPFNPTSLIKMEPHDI
ELF1, sequence (P32519 whole entry): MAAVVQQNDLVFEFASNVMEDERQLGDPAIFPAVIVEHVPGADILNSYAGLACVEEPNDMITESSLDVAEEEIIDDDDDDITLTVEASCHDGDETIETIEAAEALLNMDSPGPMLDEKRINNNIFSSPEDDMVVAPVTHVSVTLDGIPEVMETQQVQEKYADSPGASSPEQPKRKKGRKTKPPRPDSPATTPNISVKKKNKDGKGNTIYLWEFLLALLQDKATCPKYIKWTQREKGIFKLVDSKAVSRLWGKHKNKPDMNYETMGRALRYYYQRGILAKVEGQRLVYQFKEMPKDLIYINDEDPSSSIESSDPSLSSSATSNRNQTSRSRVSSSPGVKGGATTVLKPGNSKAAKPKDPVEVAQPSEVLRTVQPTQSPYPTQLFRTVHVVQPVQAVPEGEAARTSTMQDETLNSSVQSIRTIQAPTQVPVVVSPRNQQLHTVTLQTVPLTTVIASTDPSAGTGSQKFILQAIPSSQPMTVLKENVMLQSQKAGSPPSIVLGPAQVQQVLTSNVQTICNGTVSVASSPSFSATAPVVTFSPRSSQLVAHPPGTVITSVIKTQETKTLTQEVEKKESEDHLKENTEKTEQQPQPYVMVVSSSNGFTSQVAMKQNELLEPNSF
HSF1, sequence (Q00613 whole entry): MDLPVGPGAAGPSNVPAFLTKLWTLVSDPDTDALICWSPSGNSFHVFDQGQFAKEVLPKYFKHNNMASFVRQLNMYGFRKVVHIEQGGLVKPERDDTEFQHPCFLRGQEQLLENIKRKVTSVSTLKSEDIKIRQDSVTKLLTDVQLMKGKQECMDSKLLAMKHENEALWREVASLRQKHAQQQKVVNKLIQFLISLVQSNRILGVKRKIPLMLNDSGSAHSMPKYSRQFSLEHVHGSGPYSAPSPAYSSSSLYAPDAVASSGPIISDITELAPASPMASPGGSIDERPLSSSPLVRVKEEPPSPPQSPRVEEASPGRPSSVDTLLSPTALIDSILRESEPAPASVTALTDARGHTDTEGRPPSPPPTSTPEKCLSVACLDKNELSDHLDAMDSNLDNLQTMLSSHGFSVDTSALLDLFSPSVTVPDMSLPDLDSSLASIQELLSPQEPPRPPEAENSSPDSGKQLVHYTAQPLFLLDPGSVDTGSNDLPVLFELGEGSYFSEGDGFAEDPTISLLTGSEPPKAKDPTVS
ETV5, sequence (P41161 whole entry): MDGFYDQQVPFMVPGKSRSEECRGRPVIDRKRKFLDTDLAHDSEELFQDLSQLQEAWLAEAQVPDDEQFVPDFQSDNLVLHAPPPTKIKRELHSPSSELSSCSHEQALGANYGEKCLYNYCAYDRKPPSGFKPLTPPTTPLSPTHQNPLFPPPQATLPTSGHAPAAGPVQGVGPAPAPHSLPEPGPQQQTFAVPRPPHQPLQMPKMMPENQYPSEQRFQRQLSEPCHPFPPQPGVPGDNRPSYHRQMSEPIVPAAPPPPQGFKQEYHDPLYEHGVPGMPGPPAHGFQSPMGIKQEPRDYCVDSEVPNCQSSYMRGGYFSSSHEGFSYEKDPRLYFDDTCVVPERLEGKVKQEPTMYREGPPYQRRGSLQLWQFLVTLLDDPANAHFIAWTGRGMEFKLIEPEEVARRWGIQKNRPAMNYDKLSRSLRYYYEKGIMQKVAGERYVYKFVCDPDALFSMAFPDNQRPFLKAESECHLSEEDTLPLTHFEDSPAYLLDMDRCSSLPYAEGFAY

For the sequence GGTAAT, the binding signal is 1.15 fold enrichment (6-mer frequency, TF over GST control) with FLI1; 1.1 fold enrichment (6-mer frequency, TF over GST control) with ELK1; 1.22 fold enrichment (6-mer frequency, TF over GST control) with GABPA; 1.08 fold enrichment (6-mer frequency, TF over GST control) with ERG; 1.17 fold enrichment (6-mer frequency, TF over GST control) with ELF1; 1.2 fold enrichment (6-mer frequency, TF over GST control) with EHF. Besides, the binding signal is 1.04 fold enrichment (6-mer frequency, TF over GST control) with SPI1; 1.11 fold enrichment (6-mer frequency, TF over GST control) in the test with SPIB; 1.09 fold enrichment (6-mer frequency, TF over GST control) with FEV; 1.13 fold enrichment (6-mer frequency, TF over GST control) with ETV5; 1.27 fold enrichment (6-mer frequency, TF over GST control) in the test with HSF1; 1.08 fold enrichment (6-mer frequency, TF over GST control) with ELF4. The binding signal with ELK4 was 1.21 fold enrichment (6-mer frequency, TF over GST control); in the test with ELF3, 1.17 fold enrichment (6-mer frequency, TF over GST control); with CRX, 1.76 fold enrichment (6-mer frequency, TF over GST control); with ETV1, 1.19 fold enrichment (6-mer frequency, TF over GST control).
